# Reference: article PMC8384837, “Expanding the binding specificity for RNA recognition by a PUF domain”
# Where a chain is given by its changes, count along the chain named.
# What was measured:
# Assay in all cases: yeast three-hybrid, YBZ-1, SC-Leu-His + 0.5 mM 3-AT, 4 days
# Details in all cases: tags: N-Gal4 AD-HA kept; label: inside an RPR1-promoter hybrid RNA with tandem MS2 sites; ssRNA
# PUM1 PUF domain R6-EWV = molecular target: T1, PUM1 PUF domain R6-EWV (Homo sapiens, UniProt Q14671 828-1176, N1043E;Y1044W;Q1047V)
# T1 sequence: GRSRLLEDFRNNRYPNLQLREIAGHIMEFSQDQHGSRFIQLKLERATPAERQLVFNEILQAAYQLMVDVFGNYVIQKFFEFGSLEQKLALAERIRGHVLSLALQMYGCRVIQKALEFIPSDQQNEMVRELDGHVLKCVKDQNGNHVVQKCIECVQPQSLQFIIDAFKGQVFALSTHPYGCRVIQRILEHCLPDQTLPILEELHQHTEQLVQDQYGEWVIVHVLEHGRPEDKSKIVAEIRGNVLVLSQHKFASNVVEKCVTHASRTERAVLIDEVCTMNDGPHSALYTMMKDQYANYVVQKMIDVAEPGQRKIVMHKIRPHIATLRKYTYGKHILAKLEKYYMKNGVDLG
# In short: (§1)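 The interaction score is the log change in how often each variant appears, from input to selection. Frequencies came from PCR-amplified, Illumina-sequenced repeat regions of Pumilio-1 PUF domain libraries grown in strain YBZ-1 (LexA–MS2 coat fusion, HIS3 reporter) alongside matching RNA elements. Input plates were SC-Leu and selection plates were SC-Leu-His + 0.5 mM 3-AT, each for four days, and the log2 calculation used a pseudocount of 1 where a variant was absent.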
# PUM1 PUF domain R8-HFA = PUM1 PUF domain R8-HFA (Homo sapiens, UniProt Q14671 828-1176, N1122H;Y1123F;Q1126A)
# In short: as §1
# PUM1 PUF domain R8-IRK = PUM1 PUF domain R8-IRK (Homo sapiens, UniProt Q14671 828-1176, N1122I;Y1123R;Q1126K)
# In short: as §1
# PUM1 PUF domain R8-KRT = PUM1 PUF domain R8-KRT (Homo sapiens, UniProt Q14671 828-1176, N1122K;Y1123R;Q1126T)
# In short: as §1
# PUM1 PUF domain R8-HHK = PUM1 PUF domain R8-HHK (Homo sapiens, UniProt Q14671 828-1176, N1122H;Y1123H;Q1126K)
# In short: as §1
# PUM1 PUF domain R1-KMV = PUM1 PUF domain R1-KMV (Homo sapiens, UniProt Q14671 828-1176, S863K;R864M;Q867V)
# In short: as §1
# PUM1 PUF domain R6-RVT = molecular target: T2, PUM1 PUF domain R6-RVT (Homo sapiens, UniProt Q14671 828-1176, N1043R;Y1044V;Q1047T)
# T2 sequence: T1 sequence with E216R, W217V, V220T
# In short: as §1
# PUM1 PUF domain R5-PRR = PUM1 PUF domain R5-PRR (Homo sapiens, UniProt Q14671 828-1176, C1007P;Q1011R)
# In short: as §1
# PUM1 PUF domain R8-KHA = PUM1 PUF domain R8-KHA (Homo sapiens, UniProt Q14671 828-1176, N1122K;Y1123H;Q1126A)
# In short: as §1
# PUM1 PUF domain R7-DFE = PUM1 PUF domain R7-DFE (Homo sapiens, UniProt Q14671 828-1176, S1079D;N1080F)
# In short: as §1
# PUM1 PUF domain R6-NRK = molecular target: T3, PUM1 PUF domain R6-NRK (Homo sapiens, UniProt Q14671 828-1176, Y1044R;Q1047K)
# T3 sequence: T1 sequence with E216N, W217R, V220K
# In short: as §1
# PUM1 PUF domain R6-SFV = molecular target: T4, PUM1 PUF domain R6-SFV (Homo sapiens, UniProt Q14671 828-1176, N1043S;Y1044F;Q1047V)
# T4 sequence: T1 sequence with E216S, W217F
# In short: as §1
# PUM1 PUF domain R4-AGY = PUM1 PUF domain R4-AGY (Homo sapiens, UniProt Q14671 828-1176, N971A;H972G;Q975Y)
# In short: as §1
# PUM1 PUF domain R7-GVV = PUM1 PUF domain R7-GVV (Homo sapiens, UniProt Q14671 828-1176, S1079G;N1080V;E1083V)
# In short: as §1
# PUM1 PUF domain R3-RRK = PUM1 PUF domain R3-RRK (Homo sapiens, UniProt Q14671 828-1176, C935R;Q939K)
# In short: as §1
# PUM1 PUF domain R3-LSQ = PUM1 PUF domain R3-LSQ (Homo sapiens, UniProt Q14671 828-1176, C935L;R936S)
# In short: as §1
# PUM1 PUF domain R5-RSK = PUM1 PUF domain R5-RSK (Homo sapiens, UniProt Q14671 828-1176, C1007R;R1008S;Q1011K)
# In short: as §1
# PUM1 PUF domain R5-KPI = PUM1 PUF domain R5-KPI (Homo sapiens, UniProt Q14671 828-1176, C1007K;R1008P;Q1011I)
# In short: as §1
# PUM1 PUF domain R5-QSC = PUM1 PUF domain R5-QSC (Homo sapiens, UniProt Q14671 828-1176, C1007Q;R1008S;Q1011C)
# In short: as §1
# PUM1 PUF domain R5-SGC = PUM1 PUF domain R5-SGC (Homo sapiens, UniProt Q14671 828-1176, C1007S;R1008G;Q1011C)
# In short: as §1
sequence,measurement,setting,value
GGCUAGAACUAGUGGAUCCCCCGGCGCCCGGCGGCUCGAGCCCGGGUAAGUGAAAAUAGUCUGCAUGCCGCCGGGCGCCAUGCCUGCAGGUCGACUCUAGAAAACAUG,binding signal,PUM1 PUF domain R6-EWV,3.43 log2 enrichment (interaction score)
GGCUAGAACUAGUGGAUCCCCCGGCGCCCGGCGGCUCGAGCCCGGGUAAGCGUAAAUAGUCUGCAUGCCGCCGGGCGCCAUGCCUGCAGGUCGACUCUAGAAAACAUG,binding signal,PUM1 PUF domain R8-HFA,3.45 log2 enrichment (interaction score)
same,binding signal,PUM1 PUF domain R8-IRK,2.54 log2 enrichment (interaction score)
same,binding signal,PUM1 PUF domain R8-KRT,2.71 log2 enrichment (interaction score)
same,binding signal,PUM1 PUF domain R8-HHK,3.15 log2 enrichment (interaction score)
GGCUAGAACUAGUGGAUCCCCCGGCGCCCGGCGGCUCGAGCCCGGGUAAGUGUAAAUCGUCUGCAUGCCGCCGGGCGCCAUGCCUGCAGGUCGACUCUAGAAAACAUG,binding signal,PUM1 PUF domain R1-KMV,3.19 log2 enrichment (interaction score)
GGCUAGAACUAGUGGAUCCCCCGGCGCCCGGCGGCUCGAGCCCGGGUAAGUGCAAAUAGUCUGCAUGCCGCCGGGCGCCAUGCCUGCAGGUCGACUCUAGAAAACAUG,binding signal,PUM1 PUF domain R6-RVT,4.2 log2 enrichment (interaction score)
GGCUAGAACUAGUGGAUCCCCCGGCGCCCGGCGGCUCGAGCCCGGGUAAGUGUUAAUAGUCUGCAUGCCGCCGGGCGCCAUGCCUGCAGGUCGACUCUAGAAAACAUG,binding signal,PUM1 PUF domain R5-PRR,3.23 log2 enrichment (interaction score)
GGCUAGAACUAGUGGAUCCCCCGGCGCCCGGCGGCUCGAGCCCGGGUAAGUGUAAAUAGUCUGCAUGCCGCCGGGCGCCAUGCCUGCAGGUCGACUCUAGAAAACAUG,binding signal,PUM1 PUF domain R8-KHA,3.55 log2 enrichment (interaction score)
same,binding signal,PUM1 PUF domain R8-HFA,2.13 log2 enrichment (interaction score)
same,binding signal,PUM1 PUF domain R5-PRR,2.16 log2 enrichment (interaction score)
same,binding signal,PUM1 PUF domain R6-EWV,1.65 log2 enrichment (interaction score)
same,binding signal,PUM1 PUF domain R7-DFE,2.67 log2 enrichment (interaction score)
same,binding signal,PUM1 PUF domain R6-NRK,3.68 log2 enrichment (interaction score)
same,binding signal,PUM1 PUF domain R6-SFV,3.58 log2 enrichment (interaction score)
same,binding signal,PUM1 PUF domain R8-KRT,1.36 log2 enrichment (interaction score)
same,binding signal,PUM1 PUF domain R4-AGY,3.24 log2 enrichment (interaction score)
GGCUAGAACUAGUGGAUCCCCCGGCGCCCGGCGGCUCGAGCCCGGGUAAGUUUAAAUAGUCUGCAUGCCGCCGGGCGCCAUGCCUGCAGGUCGACUCUAGAAAACAUG,binding signal,PUM1 PUF domain R7-GVV,2.6 log2 enrichment (interaction score)
GGCUAGAACUAGUGGAUCCCCCGGCGCCCGGCGGCUCGAGCCCGGGUAAGUGUAAUUAGUCUGCAUGCCGCCGGGCGCCAUGCCUGCAGGUCGACUCUAGAAAACAUG,binding signal,PUM1 PUF domain R3-RRK,4.07 log2 enrichment (interaction score)
same,binding signal,PUM1 PUF domain R3-LSQ,4.75 log2 enrichment (interaction score)
GGCUAGAACUAGUGGAUCCCCCGGCGCCCGGCGGCUCGAGCCCGGGUAAGUGUCAAUAGUCUGCAUGCCGCCGGGCGCCAUGCCUGCAGGUCGACUCUAGAAAACAUG,binding signal,PUM1 PUF domain R5-PRR,0.75 log2 enrichment (interaction score)
same,binding signal,PUM1 PUF domain R5-RSK,3.23 log2 enrichment (interaction score)
same,binding signal,PUM1 PUF domain R5-KPI,5.02 log2 enrichment (interaction score)
GGCUAGAACUAGUGGAUCCCCCGGCGCCCGGCGGCUCGAGCCCGGGUAAGUGUGAAUAGUCUGCAUGCCGCCGGGCGCCAUGCCUGCAGGUCGACUCUAGAAAACAUG,binding signal,PUM1 PUF domain R5-PRR,2.13 log2 enrichment (interaction score)
same,binding signal,PUM1 PUF domain R5-QSC,3.71 log2 enrichment (interaction score)
same,binding signal,PUM1 PUF domain R5-SGC,2.36 log2 enrichment (interaction score)
